Our source for the outcome and AC50 values is PubChem BioAssay (EPA / NIEHS).

Inconclusive results are not listed. Activity calls are given as the source filed them. The calls were made as follows, unless noted: active = hit-call score of the fitted dose curve at least 0.9, where 1 is the maximum; inconclusive = response in the unintended direction; inactive = score below 0.9.

Read-out in test [1]: sulfotransferase 2A1 (SULT2A1), SULT2A1 (gene 6822)
Put plainly: LTEA_HepaRG_SULT2A1: Life Technologies and Expression Analysis (LTEA) Assay for sulfotransferase 2A1 (SULT2A1) using HepaRG (AID 2283531; active = hit-call score of the fitted dose curve at least 0.9, where 1 is the maximum; inactive = score below 0.9). Particulars: mRNA level, 48 h; actives raise or lower the signal. The procedure, abridged:
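Gene-expression endpoint in a human liver cell line: SULT2A1 mRNA change after 48 h chemical treatment, curves fitted in both directions relative to 0.5% DMSO vehicle. Concentrations spanned eight half-log steps from 100 uM.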

Read-out in test [2]: Transforming Growth Factor (TGFA), TGFA (gene 7039)
Put plainly: LTEA_HepaRG_TGFA: Life Technologies and Expression Analysis (LTEA) Assay for Transforming Growth Factor (TGFA) using HepaRG (AID 2283532; active = hit-call score of the fitted dose curve at least 0.9, where 1 is the maximum; inactive = score below 0.9). Particulars: mRNA level, 48 h; actives raise or lower the signal. The procedure, abridged: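 Differentiated human HepaRG cells, plated 48 h then switched to serum-free induction medium, were exposed in duplicate for 48 h to 8-point half-log series from 100 uM in 0.5% DMSO. TGFA mRNA measured by qRT-PCR, normalized to ACTB/GAPDH/POLR2A, bidirectional fit versus DMSO.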

Read-out in test [3]: Transforming Growth Factor (TGFB1), TGFB1 (gene 7040)
As to the kind of experiment: LTEA_HepaRG_TGFB1: Life Technologies and Expression Analysis (LTEA) Assay for Transforming Growth Factor (TGFB1) Transporter using HepaRG (AID 2283533; active = hit-call score of the fitted dose curve at least 0.9, where 1 is the maximum; inactive = score below 0.9). Particulars: mRNA level, 48 h; actives raise or lower the signal. In outline: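 Eight-point concentration-response (max 100 uM, half-log) in HepaRG under serum-free induction conditions, 48 h. TGFB1 mRNA by qRT-PCR, housekeeping-normalized.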

Read-out in a further test: TIMP1, TIMP1 (gene 7076)
As to the kind of experiment: LTEA_HepaRG_TIMP1: Life Technologies and Expression Analysis (LTEA) Assay for TIMP1 using HepaRG (AID 2283534; active = hit-call score of the fitted dose curve at least 0.9, where 1 is the maximum; inactive = score below 0.9). Particulars: mRNA level, 48 h; actives raise or lower the signal. The procedure, abridged:
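TIMP1 induction or repression in HepaRG cells after 48 h chemical exposure (eight concentrations, highest 100 uM), assessed by normalized qRT-PCR with bidirectional fitting to DMSO controls.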

Read-out in test [4]: Tumor necrosis factor receptor 1 (TNFRSF1A), TNFRSF1A (gene 7132)
Put plainly: LTEA_HepaRG_TNFRSF1A: Life Technologies and Expression Analysis (LTEA) Assay for Tumor necrosis factor receptor 1 (TNFRSF1A) using HepaRG (AID 2283535; active = hit-call score of the fitted dose curve at least 0.9, where 1 is the maximum; inactive = score below 0.9). The settings on record: mRNA level, 48 h; actives raise or lower the signal. The procedure, abridged:
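Assay uses 48 h chemical treatment of differentiated HepaRG monolayers, tested in duplicate at eight concentrations from 100 uM downward in 0.5% DMSO. mRNA is normalized to ACTB, GAPDH and POLR2A, with induction or suppression fitted relative to vehicle.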

Read-out in test [5]: Thyroid Hormone Responsive (THRSP), THRSP (gene 7069)
Put plainly: LTEA_HepaRG_THRSP: Life Technologies and Expression Analysis (LTEA) Assay for Thyroid Hormone Responsive (THRSP) using HepaRG (AID 2283536; active = hit-call score of the fitted dose curve at least 0.9, where 1 is the maximum; inactive = score below 0.9). The settings on record: mRNA level, 48 h; actives raise or lower the signal. The procedure, abridged: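 Differentiated human HepaRG cells were exposed in duplicate for 48 h in serum-free induction medium to eight concentrations (top 100 uM, half-log steps, 0.5% DMSO). Expression was quantified by TaqMan qRT-PCR, normalized to ACTB, GAPDH and POLR2A, with bidirectional fitting against DMSO.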

Read-out in test [6]: Cellular tumor antigen p53 (Homo sapiens) (UniProt P04637)
As to the kind of experiment: LTEA_HepaRG_TP53: Life Technologies and Expression Analysis (LTEA) Assay for Tumor Protein P53 (TP53) using HepaRG (AID 2283537; active = hit-call score of the fitted dose curve at least 0.9, where 1 is the maximum; inactive = score below 0.9). The settings on record: mRNA level, 48 h; actives raise or lower the signal. The procedure, abridged: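 Differentiated HepaRG cells in serum-free induction medium exposed 48 h in duplicate to 8 half-log concentrations, top 100 uM, 0.5% DMSO. TP53 mRNA by TaqMan qRT-PCR (Fluidigm), normalized to ACTB, GAPDH, POLR2A; fitted bidirectionally versus DMSO.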

Read-out in test [7]: UDP glucuronosyltransferase (UGT1A1), UGT1A1 (gene 54658)
Put plainly: LTEA_HepaRG_UGT1A1: Life Technologies and Expression Analysis (LTEA) Assay for UDP glucuronosyltransferase (UGT1A1) using HepaRG (AID 2283538; active = hit-call score of the fitted dose curve at least 0.9, where 1 is the maximum; inactive = score below 0.9). The settings on record: mRNA level, 48 h; actives raise or lower the signal. The procedure, abridged:
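Readout is UGT1A1 transcript level by qRT-PCR, normalized to three housekeeping genes, after 48 h chemical treatment of HepaRG cells. Concentrations ran from 100 uM down in half-log steps with 0.5% DMSO, and gain or loss relative to DMSO was fitted.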

Read-out in test [8]: UDP glucuronosyltransferase (UGT1A6), UGT1A6 (gene 54578)
Put plainly: LTEA_HepaRG_UGT1A6: Life Technologies and Expression Analysis (LTEA) Assay for UDP glucuronosyltransferase (UGT1A6) using HepaRG (AID 2283539; active = hit-call score of the fitted dose curve at least 0.9, where 1 is the maximum; inactive = score below 0.9). Particulars: mRNA level, 48 h; actives raise or lower the signal. In outline: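 Measures mRNA change in HepaRG hepatic cells exposed 48 h to chemicals (eight-point, maximum 100 uM, 0.5% DMSO vehicle) in serum-free induction medium. Expression normalized to endogenous controls; DMSO served as negative control and baseline.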

Read-out in test [9]: X-box binding protein 1 (XBP1), XBP1 (gene 7494)
As to the kind of experiment: LTEA_HepaRG_XBP1: Life Technologies and Expression Analysis (LTEA) Assay for X-box binding protein 1 (XBP1) using HepaRG (AID 2283540; active = hit-call score of the fitted dose curve at least 0.9, where 1 is the maximum; inactive = score below 0.9). The settings on record: mRNA level, 48 h; actives raise or lower the signal. In outline:
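Eight concentrations (half-log, highest 100 uM, 0.5% DMSO) tested in duplicate on HepaRG cells over 48 h in serum-free induction medium; qRT-PCR of XBP1 normalised to ACTB, GAPDH, POLR2A.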

A short description of test [10]: LTEA_HepaRG_LDH_cytotoxicity: Cytotoxicity Assessment in the Life Technologies and Expression Analysis (LTEA) Assay (AID 2283563).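 As to AC50: LDH activity released into spent culture medium as a marker of cell death.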 In outline: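 Spent-medium LDH after 48 h chemical exposure of HepaRG cells in serum-free induction medium; eight concentrations, half-log dilutions from 100 uM, duplicate wells, fitted upward relative to 0.5% DMSO.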
Test [11] can be described thus: TOX21_p53_BLA_p2_viability: Viability Assessment in the Tox21 HCT-116 p53 Agonism Beta-lactamase Assay, Phase 2 (AID 2283591).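 Also: compound exposure lasted 16 h at 37 °C; actives lower the ATP signal meaning cytotoxicity.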 In outline: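 HCT-116 p53-bla cells (4000/well) rested 5 h at 37C, then received compounds in DMSO (217-fold dilution) for 16 h at 37C, 5% CO2. After the CCF4 read, CellTiter-Glo was added; ATP luminescence was read after 30 min at room temperature.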

The target in test [12] is Cellular tumor antigen p53 (Homo sapiens) (UniProt P04637). Put plainly: TOX21_p53_BLA_p2_ratio: Tox21 HCT-116 p53 Agonism Beta-lactamase Assay, Ratio, Phase 2 (AID 2283592). The procedure, abridged:
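Human colon HCT116 cells with an inducible p53 beta-lactamase reporter are exposed to test chemicals for 16 h at 37C. Reporter induction is read as the 460/530 nm emission ratio after CCF4-AM loading, normalized to DMSO.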

Test [13] in a line: TOX21_p53_BLA_p3_viability: Viability Assessment in the Tox21 HCT-116 p53 Agonism Beta-lactamase Assay, Phase 3 (AID 2283593).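 Also: cells exposed to compound for 16 h before reading.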 In outline: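 HCT-116 cells (4000/well) rested 5 h at 37C, then got DMSO compounds by pin tool (217-fold dilution) for 16 h at 37C, 5% CO2. After the bla read, CellTiter-Glo was added and luminescence read at 30 min, room temperature.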
Test [14] addresses Cellular tumor antigen p53 (Homo sapiens) (UniProt P04637). Put plainly: TOX21_p53_BLA_p3_ratio: Tox21 HCT-116 p53 Agonism Beta-lactamase Assay, Ratio, Phase 3 (AID 2283596). In outline: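 HCT116 p53-bla cells (4000/well) given compound in DMSO (217-fold dilution) after 5 h, incubated 16 h at 37C. CCF4-AM substrate 2 h at room temperature; 460/530 nm emission ratio, gain fitted against DMSO.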

A short description of test [15]: TOX21_p53_BLA_p4_viability: Viability Assessment in the Tox21 HCT-116 p53 Agonism Beta-lactamase Assay, Phase 4 (AID 2283597).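 Also: hits lower the luminescence signal meaning cytotoxicity.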 In outline: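 Luminescent ATP readout (CellTiter-Glo, 30 min, room temperature) in the same wells as the p53 bla ratio. HCT116 cells were treated for 16 h at 37C with DMSO-dissolved compounds.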
Test [16] can be described thus: TOX21_p53_BLA_p5_viability: Viability Assessment in the Tox21 HCT-116 p53 Agonism Beta-lactamase Assay, Phase 5 (AID 2283600). In outline:
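Seeded cells (4000/well) settle 5 h before compound addition. Plates then incubate 16 h at 37C, receive FRET substrate for 2 h, and finally CellTiter-Glo, with luminescence measured after a 30 min room-temperature incubation.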

The nature of test [17]: ATG_XTT_Cytotoxicity: Cytotoxicity Assessment in the Attagene TRANS-FACTORIAL HepG2 Assay (AID 2283584). In outline:
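24 h chemical exposure of reporter-transfected HepG2; XTT signal loss vs DMSO indicates cytotoxicity.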

Test [18] deals with Cellular tumor antigen p53 (Homo sapiens) (UniProt P04637). As to the kind of experiment: TOX21_p53_BLA_p5_ratio: Tox21 HCT-116 p53 Agonism Beta-lactamase Assay, Ratio, Phase 5 (AID 2283599). In outline: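 HCT-116 cells carrying a p53-inducible beta-lactamase reporter were seeded at 4000 cells/well and dosed after 5 h with compound in DMSO (217-fold dilution). After 16 h at 37C, CCF4-AM substrate was added for 2 h, and the 460/530 nm emission ratio was scored as gain-of-signal versus DMSO.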

Test [19] shares this target. As to the kind of experiment: TOX21_p53_BLA_p4_ratio: Tox21 HCT-116 p53 Agonism Beta-lactamase Assay, Ratio, Phase 4 (AID 2283601). In outline: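 HCT116 cells carrying an inducible beta-lactamase reporter were plated at 4000 cells/well, rested 5 h, then exposed to compounds in DMSO (217-fold dilution) for 16 h at 37C. CCF4-AM substrate was loaded 2 h at room temperature; 460/530 nm emission ratio scored gain-of-signal versus DMSO.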

Cellular tumor antigen p53 (Homo sapiens), sequence (P04637 whole entry, looked up): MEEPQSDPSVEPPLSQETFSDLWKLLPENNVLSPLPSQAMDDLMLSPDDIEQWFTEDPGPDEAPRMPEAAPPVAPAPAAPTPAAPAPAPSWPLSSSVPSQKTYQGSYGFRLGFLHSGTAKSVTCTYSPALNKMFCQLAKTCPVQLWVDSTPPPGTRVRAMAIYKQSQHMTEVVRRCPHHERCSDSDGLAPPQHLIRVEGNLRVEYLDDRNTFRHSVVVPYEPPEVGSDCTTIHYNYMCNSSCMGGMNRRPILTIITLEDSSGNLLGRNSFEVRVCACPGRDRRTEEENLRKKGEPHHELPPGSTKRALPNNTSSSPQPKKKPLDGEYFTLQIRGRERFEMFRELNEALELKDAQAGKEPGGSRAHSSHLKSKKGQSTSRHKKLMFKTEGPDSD

As for `Cc1c(F)c(F)c(COC(=O)C2C(/C=C(\Cl)C(F)(F)F)C2(C)C)c(F)c1F` (configuration not stated), the outcome in test [1] was “inactive”; in test [2] it was “inactive”; in test [3], “inactive”; with TIMP1, TIMP1 (gene 7076), “inactive”; in test [4], “inactive”; in test [5] it was “inactive”. The molecule was called inactive in test [6], in test [7], in [8], in test [9], in test [10] and in test [11]. In addition, the result in test [12], in test [13], in [14], in test [15] and in test [16] was inactive.

As a reminder, the AC50 is the midpoint of the concentration-response curve, whichever way the signal moves. Turning to `CCCC1COC(Cn2cncn2)(c2ccc(Cl)cc2Cl)O1` (configuration not stated), the AC50 was 59 µM (active) in test [1]; 50 µM (active) in [2]; 27.3 µM (active) in test [3]; 7.44 µM (active) in [5]; 34.3 µM (active) in [6]; 35.8 µM (active) in test [7]. In addition, the AC50 in test [8] was 59.5 µM (active); in [10], 32 µM (active). Further, the result in test [4], in [9], in test [17], in test [12], in test [13] and in [14] was inactive. The call in [15], in test [18], in test [16] and in [19] was inactive.

`CCOc1cc(Oc2ccc(C(F)(F)F)cc2Cl)ccc1[N+](=O)[O-]`: the AC50 was 35.3 µM (active) in test [1]; 15.3 µM (active) in test [2]; 19 µM (active) in test [3]; 21.7 µM (active) in test [5]; 14 µM (active) in test [6]; 5.1 µM (active) in test [7]. For the same molecule, the outcome with TIMP1, TIMP1 (gene 7076) is “inactive”; in test [4], “inactive”; in test [8], “inactive”; in test [9], “inactive”; in [10], “inactive”; in test [12], “inactive”. In addition, the call in [13], in [14], in test [15], in test [16] and in test [19] was inactive.
